Measurements from the supplement of paper PMC6555819.

Key:
Experiment in all cases: PBM binding z-score (relative to random genomic background probes); higher = stronger binding; sequences stand for … in GC…GCGATTGACAGCGTAGAATGAAGG
[1] = system: RARb homodimer (NR concentration 270 nM)
In short: (§1)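 Probes were double-stranded and carried 34-nt variable regions with direct-repeat seeds, single-nucleotide variants, half-site ablations and random human genomic background sequences, printed on custom Agilent 4×180K protein-binding microarrays. Arrays were incubated 1 h with ligand-free nuclear receptor dimers in PBS pH 7.4, 2% milk, 0.02% Triton X-100, 1 mM DTT, 0.2 mg/mL BSA and 0.4 mg/ml salmon testes DNA. Antibodies against each partner (one per run) detected binding, and scanned fluorescence was regression-normalized. Binding z-scores use the random background probes as reference.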

[2] = system: RARg:RXRa (NR concentration 270 nM, RXRa partner concentration 90 nM)
In short: as §1

[3] = system: RARg homodimer (NR concentration 270 nM)
In short: as §1

[4] = system: RXRa DBDmut IVT, anti-RXR (DBD mutation: RXRa K156A/R161A, NR concentration 90 nM)
In short: as §1

[5] = system: RXRa homodimer (NR concentration 180 nM)
In short: as §1

[6] = system: THRa:RXRa (NR concentration 90 nM, RXRa partner concentration 90 nM)
In short: as §1

[7] = system: THRa homodimer (NR concentration 90 nM)
In short: as §1

[8] = system: VDR homodimer (NR concentration 270 nM)
In short: as §1

Row | Sequence | PBM binding z-score [1] | PBM binding z-score [2] | PBM binding z-score [3] | PBM binding z-score [4] | PBM binding z-score [5] | PBM binding z-score [6] | PBM binding z-score [7] | PBM binding z-score [8]
1 | CCTGCTAGGTCATAGTCAGCTAATCTACAGTATG | 2.32 | 3.3 | 3.57 | 2.08 | 2.13 | 2.62 | 0.766 | 0.519
2 | GCTATCAGTTGAAAGGGCAACCGAATGATTCTCG | 1.81 | 1.22 | 1.28 | 0.45 | 1.26 | 0.693 | -0.411 | -0.03
3 | CGTCCGAGGTCAGCAGGTCAGTGAAAGCGACGTG | 4.89 | 6.81 | 7.31 | 2.99 | 6.26 | 4.09 | 2.53 | 2.44
4 | CCAGATAGGTGAGAAGGTAACTCAGCCTCGATTA | 0.492 | 0.647 | 0.649 | 0.238 | 0.44 | 0.177 | -0.0242 | -0.157
5 | CGTACAGGGTCAGCTAGGCCAGAGTAGGGACGGC | 3.07 | 4.55 | 4.77 | 1.93 | 4.1 | 3.05 | 0.562 | 1.14
6 | ATCTCTAGGTAAAGATAGTACAGTGAATGCAAAT | 0.0852 | 0.268 | 0.707 | -0.147 | 0.301 | 0.452 | 0.0174 | 0.54
7 | GGAACGAGAGCAAGTTGATAGCAGAGTTTGATGG | -0.683 | -0.186 | -0.0143 | 0.292 | 0.0687 | -0.547 | -1.15 | -0.0204
8 | TCTATTTGTTGAAGGGCAACCGACGAGTCCGTTT | 1.57 | 0.705 | 1.07 | 1.55 | 0.578 | 0.482 | 0.62 | 1.92
9 | TCTATTAGTTGAAAGGCAACCGACGAGTCCGTTT | -0.227 | 0.248 | 0.111 | 1.66 | 0.759 | 0.0956 | 0.0862 | 1.08
10 | TGTCAAAGTTGAAAGGTAACGTAAGTATCCACAC | 1.36 | 2.23 | 1.4 | -0.369 | 2.69 | 1.77 | -0.382 | -0.281
11 | TAGCCTAGGTCATTAAGGGGCCAGTATAGAAAGC | 3.1 | 5.12 | 3.99 | 1.36 | 2.52 | 2.9 | 0.623 | 0.937
12 | CCTACTGGGCCAAACAGGTCATTGATGCCGATAA | 2.13 | 1.56 | 1.36 | 0.175 | 1.38 | 1.39 | 0.0902 | 1.53
13 | CAAACTAGGTCACAGAGGTCAAGGTCCGTGCGTA | 5.39 | 7.22 | 7.73 | 2.61 | 7.09 | 5.05 | 3.46 | 4.66
14 | CCTCACGGGTCACTCCAGGTTATAGCATCGGAGT | 3.09 | 4.28 | 4.2 | 1.49 | 4.07 | 4.79 | 0.721 | 1.94
15 | TCGAGTAGGATAGTCGGGGCATTCAGCCAACATA | -0.402 | -0.475 | -0.579 | 0.18 | -0.289 | 0.0302 | -0.471 | -0.497
16 | TCGAGTAGGTTACCAATGGGGCATTAAGCTTTCT | 0.561 | 0.966 | 0.213 | 0.338 | 0.336 | -0.0215 | -0.627 | -0.636
17 | ACTGGCAGGCCAAGGGTCACTCAAGATTAGTCCG | 3.66 | 4.14 | 3.64 | -0.0715 | 3.95 | 2.71 | 0.159 | 1.11
18 | AGAACGAGGGCAGTGAGTTGATAGCACGGGTGGC | 0.73 | 0.413 | 0.886 | 1.24 | 0.269 | 0.176 | -0.413 | 2.23
19 | CCTGCTAGGTCAATGGTAAGCTAAAGCAGCTCGC | 2.43 | 3.52 | 3.82 | 1.66 | 1.96 | 2.03 | 0.52 | -0.274
20 | CTACCAAGGTGAACAAGATCGTTGATTACTATTC | 0.653 | 0.951 | 0.995 | 0.225 | 0.874 | 1.66 | 0.798 | -0.0814
21 | GGAACGAGGGCAAGTTGATACCAGAGTTTGATGG | 1.43 | 1.53 | 2.1 | 2.56 | 1 | 1.31 | -0.003 | 2.05
22 | TCATACAGGTAATACAGGTGAAAGTCGGCATCTA | 0.84 | 0.731 | 0.586 | 1.65 | 1.23 | 1.18 | 0.583 | 0.391
23 | CTACCAATGTGAACAAGGTCGTTGATTACTATTC | 1.33 | 0.629 | 0.564 | 1.83 | 1.08 | 2.17 | 1.33 | 2.32
24 | GGAACAAGGGCATTCGAGTTGATAGCATGGCGAT | 1.12 | 1.21 | 1.36 | 2.48 | 0.917 | 3.16 | -0.205 | 2.39
25 | CCTCAGAGGACAGAAGGTCAGAGCTGTCCGCTTT | 3.51 | 3.95 | 3.91 | 0.625 | 2.1 | 1.95 | -0.0422 | 0.12
26 | TCATATATGTAAACAGGTGAAAGTCCGTAAGTTA | 0.609 | 0.551 | 0.376 | 1.85 | 0.989 | 0.84 | 0.27 | 0.413
27 | TCATATAGGTAAACAGGTGAAAATCCGTAAGTTA | 0.649 | 0.838 | 0.551 | 1.57 | 1.52 | 0.866 | 0.391 | 0.265
28 | GCTTACGGGTCAAAGGTTATAGCGTGAATAGAAT | 3.29 | 6.87 | 4.52 | 2.22 | 9.28 | 3.83 | 0.134 | 1.44
